Measurements reported in PubChem BioAssay (NCATS).
Several values for one entry are separate records, joined by “and”; a condition that tells them apart may be missing. Identical values can stand only once. Inconclusive results are not listed. Activity calls are given as the source filed them. Calls come from the whole dose curve; as a rule, active = well fitted curve in the direction sought with a large enough effect; inconclusive = small, poorly fitted or top-dose-only effect, or another doubt; inactive = no such curve, though single readings can be large; an effect the other way counts as inactive or inconclusive.

Tests used:
HEK293 = test: Cytotoxic Profiling of Annotated Libraries Using Quantitative High-Throughput Screening (AID 1296008); details: Five cell lines viability, CellTiter-Glo ATP luminescence, 48-72 h; max response: active compounds read low; note: nearly all actives have a fitted effect of over 60% in size; for max response: % is set by controls: 0 for no effect and ±100 for the full control effect
Method in brief: (§1)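 Cells exposed to compounds for 48 or 72 hr at 37 degrees Celsius. Viability read as ATP-coupled luminescence with CellTiter-Glo after 10 min at room temperature.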

HaCat [1] = test: as above; details: Five cell lines viability, CellTiter-Glo ATP luminescence, 48-72 h; max response: active compounds read low
Method in brief: as §1

NIH3T3 [2] = test: as above; details: Five cell lines viability, CellTiter-Glo ATP luminescence, 48-72 h; max response: active compounds read low
Method in brief: as §1

HACAT [3] = test: qHTS assay to identify novel small-molecules to repurpose for Merkel cell carcinoma treatment (AID 1296009); details: MCC and control cell lines, CellTiter-Glo viability, 72 h; at 44.8 µM (top of the series) unless noted; note: nearly all actives have a fitted effect of over 60% in size
Method in brief: (§2)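 Cells were treated for 72 hr at 37 degree celsius with compounds in 8- or 11-point dose response. Viability was read by CellTiter-Glo luminescence, normalized to no-cell (cytotoxicity) and DMSO controls.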

MCC-13 = test: as above; details: MCC and control cell lines, CellTiter-Glo viability, 72 h; series mostly up to 46 µM
Method in brief: as §2

MCC-26 = test: as above; details: MCC and control cell lines, CellTiter-Glo viability, 72 h; series mostly up to 46 µM
Method in brief: as §2

MKL-1 = test: as above; details: MCC and control cell lines, CellTiter-Glo viability, 72 h; series mostly up to 46 µM
Method in brief: as §2

MKL-2 = test: as above; details: MCC and control cell lines, CellTiter-Glo viability, 72 h; series mostly up to 46 µM
Method in brief: as §2

UISO = test: as above; details: MCC and control cell lines, CellTiter-Glo viability, 72 h; series mostly up to 46 µM
Method in brief: as §2

WaGa = test: as above; details: MCC and control cell lines, CellTiter-Glo viability, 72 h; series mostly up to 46 µM
Method in brief: as §2

C33A = test: Primary qHTS to identify gynecologic anti-cancer compounds using libraries of approved drugs and bioactive compounds (AID 1345084); details: Gynecologic cancer cell panel viability, ATPlite luminescence, 48 h; series mostly up to 57.5 µM; note: nearly all actives have a fitted effect of over 55% in size
Method in brief: (§3)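 48 h compound exposure at 37 C, 5% CO2; five-point qHTS. ATPlite luminescence readout of cell ATP.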

CAOV3 = test: as above; details: Gynecologic cancer cell panel viability, ATPlite luminescence, 48 h; series mostly up to 57.5 µM
Method in brief: as §3

CASKI = test: as above; details: Gynecologic cancer cell panel viability, ATPlite luminescence, 48 h; series mostly up to 57.5 µM
Method in brief: as §3

Es-2 = test: as above; details: Gynecologic cancer cell panel viability, ATPlite luminescence, 48 h; series mostly up to 57.5 µM
Method in brief: as §3

HeLa = test: as above; details: Gynecologic cancer cell panel viability, ATPlite luminescence, 48 h; series mostly up to 57.5 µM
Method in brief: as §3

KB-3-1 = test: Cytotoxic Profiling of Annotated Libraries Using Quantitative High-Throughput Screening (AID 1296008); details: Five cell lines viability, CellTiter-Glo ATP luminescence, 48-72 h; max response: active compounds read low; note: nearly all actives have a fitted effect of over 60% in size; for max response: % is set by controls: 0 for no effect and ±100 for the full control effect
Method in brief: as §1

W2 = test: qHTS profiling for inhibitors of Plasmodium falciparum proliferation (AID 504749); note: nearly all actives have a fitted effect of over 60% in size; details: P. falciparum in erythrocytes, SYBR Green DNA, 72 h; series mostly up to 28.7 µM
Method in brief: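 P. falciparum-infected erythrocytes (0.3% parasitemia, 2.5% hematocrit) incubated with compound 72 h at 37 C, 5% CO2. Parasite DNA detected by SYBR Green after lysis, overnight at room temperature; normalised to 0.29 uM artemisinin and DMSO.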

HEK293T = test: qHTS assay to identify novel small-molecules to repurpose for Merkel cell carcinoma treatment (AID 1296009); details: MCC and control cell lines, CellTiter-Glo viability, 72 h; at 44.8 µM (top of the series) unless noted; note: nearly all actives have a fitted effect of over 60% in size
Method in brief: as §2

NIH3T3 [4] = test: as above; details: MCC and control cell lines, CellTiter-Glo viability, 72 h; at 44.8 µM (top of the series)
Method in brief: as §2
Potency is the fitted concentration of half-maximal effect.

NC(=O)C1(N2CCCCC2)CCN(CCCC(=O)c2ccc(F)cc2)CC1
inactive: max response (HEK293) -19.7% | outcome (HaCat [1]) | max response (NIH3T3 [2]) -2.39% | outcome (HACAT [3]) | Potency (MCC-13) | Potency (MCC-26) | Potency (MKL-1) | Potency (MKL-2) | Potency (UISO) | Potency (WaGa) | Potency (C33A) | Potency (CAOV3) | Potency (CASKI) | Potency (Es-2) | Potency (HeLa)

CCO[C@@H]1O[C@H](C(COCc2ccccc2)OCc2ccccc2)[C@H](OCc2ccccc2)[C@H]1O (stereo partly drawn)
active: Potency (HEK293) 16.8 µM | Potency (WaGa) 26.6 µM
inactive: max response (KB-3-1) -15.4% | Potency (MCC-13) | Potency (MCC-26) | Potency (MKL-1) | Potency (C33A) | Potency (CASKI)

CCc1nn(CCCN2CCN(c3cccc(Cl)c3)CC2)c(=O)n1CCOc1ccccc1
inactive: max response (KB-3-1) 3.08% and -5.51% | Potency (MCC-13) | Potency (MCC-26) | Potency (C33A) | Potency (CAOV3) | Potency (CASKI) | Potency (Es-2)

NS(=O)(=O)c1cc(C(=O)O)cc(N2CCCC2)c1Oc1ccccc1
inactive: max response (HEK293) 2.69% | max response (HaCat [1]) -7.61% | max response (KB-3-1) 3.66% | max response (NIH3T3 [2]) -1.53% | Potency (MCC-13) | Potency (MCC-26) | Potency (MKL-1) | Potency (MKL-2) | Potency (UISO) | Potency (WaGa) | Potency (C33A) | Potency (CAOV3) | Potency (CASKI) | Potency (Es-2) | Potency (HeLa)

CCCCCCCCCCCCCC[N+](C)(C)Cc1ccccc1
active: Potency (W2) 4.26 µM | Potency (HEK293) 2.99 µM | Potency (HaCat [1]) 11.9 µM | Potency (MCC-26) 21.1 µM | Potency (MKL-1) 6.68 µM | Potency (MKL-2) 1.06 µM | Potency (UISO) 6.68 µM | Potency (WaGa) 7.5 µM | Potency (C33A) 25.1 µM | Potency (CASKI) 14.1 µM | Potency (HeLa) 25.1 µM

N#C/C(=C1\SCC(c2ccccc2Cl)S1)n1ccnc1 (stereo not drawn)
inactive: max response (HEK293) -7.28% | outcome (HaCat [1]) | max response (NIH3T3 [2]) -9.88% | outcome (HACAT [3]) | Potency (MCC-13) | Potency (MCC-26) | Potency (MKL-1) | Potency (MKL-2) | Potency (UISO) | Potency (WaGa) | Potency (C33A) | Potency (CAOV3) | Potency (CASKI) | Potency (Es-2)

O=C(O)C1(C(=O)O)CCC1.[NH2-].[NH2-].[Pt+2]
inactive: max response (HEK293) 1.14% | max response (HaCat [1]) 1.48% | max response (KB-3-1) 13% | max response (NIH3T3 [2]) -2.25% | Potency (MCC-13) | Potency (MCC-26) | Potency (MKL-1) | Potency (MKL-2) | Potency (UISO) | Potency (WaGa) | Potency (C33A) | Potency (CASKI) | Potency (Es-2) | Potency (HeLa)

CCC1Nc2cc(Cl)c(S(N)(=O)=O)cc2S(=O)(=O)N1 (stereo not drawn)
inactive: Potency (W2) | outcome (HEK293) | max response (HaCat [1]) 3.1% | max response (KB-3-1) -3.7% | max response (NIH3T3 [2]) 3.7% | outcome (HEK293T) | Potency (MCC-13) | Potency (MCC-26) | Potency (MKL-1) | Potency (MKL-2) | Potency (UISO) | Potency (WaGa) | Potency (C33A) | Potency (CAOV3) | Potency (CASKI) | Potency (Es-2) | Potency (HeLa)

CCCCCCCCCCCCOCCOCCOCCOCCOCCOCCOCCOCCOCCO
active: Potency (HEK293) 7.5 µM | Potency (WaGa) 21.1 µM
inactive: max response (HaCat [1]) 0.283% | max response (NIH3T3 [2]) -5.79% | Potency (MCC-13) | Potency (MCC-26) | Potency (CAOV3)

Nc1ccc(S(=O)(=O)Nc2cnc3ccccc3n2)cc1
inactive: Potency (W2) | max response (HEK293) 1.95% | max response (HaCat [1]) -4.06% | max response (KB-3-1) -10.8% | outcome (NIH3T3 [2]) | Potency (MCC-13) | Potency (MCC-26) | Potency (MKL-1) | Potency (MKL-2) | outcome (NIH3T3 [4]) | Potency (UISO) | Potency (WaGa) | Potency (C33A) | Potency (CAOV3) | Potency (CASKI) | Potency (Es-2) | Potency (HeLa)

CC(=O)OC[C@H]1O[C@@H](n2ncc(=O)[nH]c2=O)[C@H](OC(C)=O)[C@@H]1OC(C)=O
inactive: Potency (W2) | max response (HaCat [1]) -1.52% | Potency (MCC-13) | Potency (MCC-26) | Potency (MKL-1) | Potency (MKL-2) | Potency (UISO) | Potency (C33A) | Potency (CAOV3) | Potency (HeLa)
active: Potency (HEK293) 0.944 µM

CCOC(=O)[C@@](C)(N)Cc1ccc(O)c(O)c1
active: Potency (HEK293) 18.8 µM
inactive: outcome (HaCat [1]) | outcome (HACAT [3]) | Potency (MCC-13) | Potency (Es-2) | Potency (HeLa)

Oc1ccccc1C=NCc1ccccc1
inactive: Potency (W2) | max response (HEK293) -3.05% | max response (HaCat [1]) -1.46% | max response (KB-3-1) -4.65% | outcome (NIH3T3 [2]) | Potency (MCC-13) | Potency (MKL-1) | Potency (MKL-2) | outcome (NIH3T3 [4]) | Potency (UISO) | Potency (WaGa) | Potency (C33A) | Potency (CASKI) | Potency (Es-2) | Potency (HeLa)

O=c1[nH]c(=O)n([C@H]2C[C@H](O)[C@@H](CO)O2)cc1F
inactive: Potency (W2)
active: Potency (HEK293) 0.0299 µM | Potency (HaCat [1]) 0.0084 µM | Potency (NIH3T3 [2]) 6 nM | Potency (WaGa) 0.0335 µM | Potency (HeLa) 5.01 µM
